The source of these data is PubChem BioAssay AID1508633 (National Center for Advancing Translational Sciences (NCATS), 2021).

Records with an inconclusive call do not appear. Activity calls are given as the source filed them. Calls come from the whole dose curve; as a rule, active = well fitted inhibition curve with a large enough effect; inconclusive = small, poorly fitted or top-dose-only effect; inactive = no such curve, though single readings can be large or run the other way. Where a SMILES comes first, the peptide text is derived from it. [ ]: non-standard residue; d: D form. The star is where a group is joined. Cbz = O=C(OCc1ccccc1)*; Nva = CCC[CH](N)C(=O)O

In this test the test system is zebrafish ABCB5 (Abcb5) multidrug transporter. Nature of the test: qHTS for characterization and localization of zebrafish homologs of the human ABCB1 multidrug transporter: ABCB5 transfected cells. The following applies: CellTiter-Glo luminescence viability, 72 h; series mostly up to 46.1 µM. The source says: The zebrafish has emerged as a potential model to study the blood-brain barrier (BBB) given its similarities with mammalian systems. However, little information has been available with regard to homologous ATP-binding cassette transporters expressed at the zebrafish BBB. Two transporters that are highly expressed at the human BBB are P-glycoprotein (P-gp, encoded by the ABCB1 gene) and ABCG2 (encoded by the ABCG2 gene). In this study, we focus on characterization of P-gp homologs in the zebrafish, which has two genes that are homologous to human ABCB1 - abcb4 and abcb5. We generated stably-transfected cell lines to determine their substrate specificities. […] Zebrafish abcb4 also colocalized with claudin 5 expression in brain endothelial cells.
A high-throughput screen was performed as previously described on empty vector transfected cells, P-gp-overexpressing MDR-19 cells and cells transfected with full-length zebrafish abcb4 (ZF Abcb4) or abcb5 (ZF Abcb5). Briefly, cells were plated into 1536-well plates at a density of 500 cells/well in 5 uL media. P-gp substrate compounds (approximately 90) selected from our previous study were then added at varying concentrations using a 1536-head pin tool (Kalypsis, San Diego, CA) and plates were incubated at 37C in 5% CO2 for 72 h. CellTiter-Glo reagent (Promega) was dispensed into the wells, incubated for 5 min and luminescence was read on a ViewLux instrument (Perkin-Elmer).
Cytotoxic compounds were defined as those that yielded a curve class of -1.1, -1.2, -2.1, -2.2, -2.3, or -2.4, a maximum response of >50% and an AC50 of < 10 uM. All compounds from screening analysis were tested in Vector (empty vector control), MDR-19 (P-gp overexpressing), zebrafish abcb4 (ZF Abcb4) and abcb5 (ZF Abcb5) expression cell lines.
1. Tobie D Lee, Olivia W Lee, Kyle R Brimacombe, Lu Chen, Rajarshi Guha, Sabrina Lusvarghi, Bethilehem G Tebase, Carleen Klumpp-Thomas, Robert W Robey, Suresh V Ambudkar, Min Shen, Michael M Gottesman, Matthew D Hall. A High-Throughput Screen of a Library of Therapeutics Identifies Cytotoxic Substrates of P-glycoprotein. Mol Pharmacol. 2019, Nov;96(5):629-640.
For the compound `CC(C)C[C@@H](C=O)NC(=O)[C@H](CC(C)C)NC(=O)[C@H](CC(C)C)NC(=O)OCc1ccccc1` (Cbz-Leu-Leu-Leu-aldehyde), the Potency is 1.18 µM (active). Same read-out and setting: the result for `COc1cc(C(=O)NC2CCN(C)CC2)ccc1Nc1ncc2c(n1)N(C1CCCC1)CC(F)(F)C(=O)N2C` reads 1.18 µM (active); that for `Cc1ccc(C(=O)N(CCCN)[C@@H](c2oc3cc(Cl)ccc3c(=O)c2Cc2ccccc2)C(C)C)cc1`, 23.5 µM (active); that for `CCS(=O)(=O)c1cccc(-c2cc(C(=O)NC3CCN(C)CC3)c(C)c3[nH]c4ncc(C)cc4c23)c1`, “inactive”.

As for `COC[C@H](NC(=O)c1cnc(C)s1)C(=O)N[C@@H](COC)C(=O)N[C@@H](Cc1ccccc1)C(=O)[C@@]1(C)CO1`, the Potency is 0.166 µM (active). Regarding `Cc1[nH]c2ccccc2c1CCNCc1ccc(/C=C/C(=O)NO)cc1`, the Potency is 0.59 µM (active). Consider `Cc1ccc(-c2ncn(-c3ccc(Nc4nccc(-c5cccc(N6CCOCC6)c5)n4)cc3)n2)cn1`, for which the Potency was 5.9 µM (active).

For `C[C@@]12O[C@@H](C[C@]1(O)CO)n1c3ccccc3c3c4c(c5c6ccccc6n2c5c31)CNC4=O`, the Potency is 5.26 µM (active). As for `C=CCNC1=C2CC(C)CC(OC)C(O)C(C)/C=C(\C)C(OC(N)=O)C(OC)/C=C/C=C(\C)C(=O)NC(=CC1=O)C2=O` (stereo not given), the Potency was 11.8 µM (active). `CCN(CCCO)CCCOc1ccc2c(Nc3cc(CC(=O)Nc4cccc(F)c4)[nH]n3)ncnc2c1`: the Potency result was “inactive”. With `C[C@@H](Oc1cc(-n2cnc3ccc(CN4CCN(C)CC4)cc32)sc1C(N)=O)c1ccccc1C(F)(F)F`, the Potency is 4.18 µM (active). With `Oc1ccc(-c2ccc(-c3cc(Nc4cccc(CNC5CC5)c4)n[nH]3)cc2)c(O)c1`, the Potency is 5.26 µM (active). With `CCC(C)C(=O)OC1CC(O)C23C4OCC5(C(O)CC2C1(C)C(O)O4)C3C(=O)C(O)C1(C)C(O)(c2ccoc2)CC2OC251` (stereo not given), the Potency entry is “inactive”. For the compound `Cc1cc(Nc2cc(NC(=O)c3c(Cl)cccc3Cl)ccn2)nc(N)n1`, the Potency is 7.43 µM (active). Regarding `C/C=C1/NC(=O)C2CSSCCC=CC(CC(=O)NC(C(C)C)C(=O)N2)OC(=O)C(C(C)C)NC1=O` (stereo not given), the Potency is 2.09 µM (active). With `CC1(C)CC(NC(=O)C(=O)Nc2ccc(Br)cc2)CC(C)(C)N1`, the Potency entry was “inactive”.

In the case of `COc1cc(N2CCC(O)CC2)ccc1Nc1nc(Nc2ccccc2S(=O)(=O)C(C)C)c2[nH]cnc2n1`, the Potency result was “inactive”.

`CCc1cccc(CC)c1NC(=O)N1Cc2[nH]nc(NC(=O)c3ccc(N4CCN(C)CC4)cc3)c2C1`: the Potency result is “inactive”. On to `NC(=O)Nc1cc(-c2cccc(F)c2)sc1C(=O)N[C@H]1CCCNC1`, for which the Potency was 0.662 µM (active). On to `CC[C@@H]1C(=O)N(C)c2cnc(Nc3ccc(C(=O)NC4CCC(N5CCN(CC6CC6)CC5)CC4)cc3OC)nc2N1C(C)C` (stereo not given in full), for which the Potency was 1.32 µM (active).

Turning to `CC(NCc1ccc2c(c1)nc(NC(=O)c1ccc(-c3cn[nH]c3)s1)n2CC(C)(C)O)C(C)(C)C` (stereo not given), the Potency is 3.72 µM (active). Regarding `CCN(CC)Cc1ccc(C(=O)N(CCc2ccccc2OC)[C@@H]2CCNC2)cc1`, the Potency entry was “inactive”.

As for `CN(C)C1CCN(C(=O)c2ccc(NC(=O)Nc3ccc(-c4nc(N5CCOCC5)nc(N5CCOCC5)n4)cc3)cc2)CC1`, the Potency was 7.43 µM (active). Turning to `CN(C)c1ccc(C(=C2C=CC(=[N+](C)C)C=C2)c2ccc(N(C)C)cc2)cc1`, the Potency is 0.935 µM (active). For the compound `COc1cc2c(NC3CCN(C(C)C)CC3)nc(N3CCCN(C)CC3)nc2cc1OCCCN1CCCC1`, the Potency result is “inactive”. Still for that read-out and setting: in the case of `C#CCN(Cc1cc2c(=O)n(C)c(CN3CCN(C)CC3)nc2cc1Cl)c1ccc(C(=O)NCc2cccnc2)cc1` it was “inactive”. As for `CCCC(C=O)NC(=O)C(CC(C)C)NC(=O)C(CC(C)C)NC(=O)OCc1ccccc1` (stereo not drawn) (Cbz-Leu-Leu-[Nva]-aldehyde; configuration not given here), the Potency is 1.87 µM (active). On to `CC[C@@]1([C@@H]2O[C@@H]([C@H]3O[C@@](O)(CO)[C@H](C)C[C@@H]3C)C[C@@H]2C)CC[C@H]([C@]2(C)CC[C@]3(C[C@H](O)[C@@H](C)[C@@H]([C@@H](C)[C@@H](OC)[C@H](C)C(=O)O)O3)O2)O1`, for which the Potency was 2.64 µM (active). On the same count and under the same terms, the result for `CCCCc1nc2cc(C=CC(=O)NO)ccc2n1CCN(CC)CC` reads 7.43 µM (active). For `CN(C)C1CCN(C(=O)c2ccc(NC(=O)Nc3nc(N4CCOCC4)nc(N4CCOCC4)n3)cc2)CC1`, the Potency was 4.69 µM (active). `Cc1cc(N)c2ccccc2[n+]1CCCCCCCCCC[n+]1c(C)cc(N)c2ccccc21`: the Potency is 8.33 µM (active). As for `C=CCn1c(=O)c2cnc(Nc3ccc(N4CCN(C)CC4)cc3)nc2n1-c1cccc(C(C)(C)O)n1`, the Potency is 2.35 µM (active). Same read-out and setting: the result for `CC(C)C[C@H](NC(=O)[C@@H](NC(=O)c1cccc(-c2ccccc2)n1)[C@@H](C)O)B(O)O` reads 0.118 µM (active); that for `COc1cc2c(NC3CCN(C(C)C)CC3)nc(N3CCCN(C)CC3)nc2cc1OCCOCCN(C)C`, “inactive”; that for `CC[n+]1c(-c2ccccc2)c2cc(N)ccc2c2ccc(N)cc21`, 11.8 µM (active).

For `Cc1ccc(C(=O)N(CCCN)C(c2nc3cc(Cl)ccc3c(=O)n2Cc2ccccc2)C(C)C)cc1` (stereo not given), the Potency is 23.5 µM (active). Regarding `CC[C@@H]1C(=O)N(C)c2cnc(Nc3ccc(C(=O)NC4CCN(C)CC4)cc3OC)nc2N1C1CCCC1`, the Potency was 1.32 µM (active). For the compound `C[C@@H]1O[C@@H](O[C@H]2[C@@H](OC(=O)[C@]34CCC(C)(C)CC3C3=CCC5[C@@]6(C)C[C@H](O)[C@H](O[C@@H]7O[C@H](CO)[C@@H](O)[C@H](O)[C@H]7O[C@@H]7OC[C@@H](O)[C@H](O)[C@H]7O)[C@@](C)(C(=O)O)C6CC[C@@]5(C)[C@]3(C)CC4)OC[C@H](O)[C@@H]2O)[C@H](O)[C@H](O)[C@H]1O[C@@H]1OC[C@@H](O)[C@H](O)[C@H]1O` (stereo not given in full), the activity, negative = inhibition was -6.88% [at 8.96 µM] (inactive). Regarding `C#Cc1cccc(Nc2ncnc3cc(OC)c(OCCCCCCC(=O)NO)cc23)c1`, the Potency was 8.33 µM (active). `CC(=O)C1(O)Cc2c(O)c3c(c(O)c2C(OC2CC(N)C(O)C(C)O2)C1)C(=O)c1c(O)cccc1C3=O` (stereo not given): the Potency is 0.059 µM (active).
